# PubChem BioAssay (NCATS)
# The source made the active and inactive calls. No rule for the calls is given here.
# System: HIV-1 nucleocapsid protein NCp7 (binding to TG oligonucleotide)
# Assay: HIV Nucleocapsid (AID 346);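 also: potency is for inhibitors that block NC binding and lower polarization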
# Conditions: HIV-1 NC / fluorescein-TGTGTGTG probe, fluorescence polarization
# How it was run: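 10 nM TG4xF probe with 100 nM nucleocapsid protein in high-salt Hepes pH 7.5 (250mM NaCl) containing 1uM ZnCl2 and reducing agents. Compound inhibition of binding was read as fluorescein polarization after 1 hr at room temperature.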
# Potency is read from the fitted curve at half-maximal effect.
row,SMILES,Potency
1,O=C(Nc1ccccc1)N1CCCC2(CCN(C(=O)c3cnccn3)CC2)C1,> 20 µM (inactive)
2,COCCn1c(=O)c(-c2ccc(Cl)cc2)nc2cnc(N(C)C)nc21,> 20 µM (inactive)
3,Cc1cnc(CNc2ncncc2-c2c(C)noc2C)cn1,> 20 µM (inactive)
4,Cc1noc(C)c1C(=O)N1CCC2(CCN(Cc3ccncc3)CC2)CC1,> 20 µM (inactive)
5,COCCn1c(=O)c(-c2cccc(Cl)c2)nc2cncnc21,> 20 µM (inactive)
6,COC(=O)N1CCC[C@@]2(CCN(c3ccccc3)C2)C1,> 20 µM (inactive)
7,Cc1nc2cnc(Oc3cccc(Cl)c3)nc2n(Cc2ccc(F)cc2)c1=O,> 20 µM (inactive)
8,CS(=O)(=O)N1CCC2(CCCN(c3cccc(-c4ccccc4)c3)C2)CC1,> 20 µM (inactive)
9,CNc1nc(-c2cccc(NS(C)(=O)=O)c2)nc2ccccc12,> 20 µM (inactive)
10,CN(C)c1ncc2nc(-c3cccc(C#N)c3)c(=O)n(C)c2n1,> 20 µM (inactive)
11,COc1ncc2nc(-c3cn(C)c4ccccc34)c(=O)n(Cc3ccc(F)cc3)c2n1,> 20 µM (inactive)
12,N#CCCn1c(=O)cnc2cnc(Nc3ccccc3)nc21,> 20 µM (inactive)
13,c1ccc(Nc2cc(-c3ccoc3)ncn2)cc1,> 20 µM (inactive)
14,COc1cccc(-c2cc(NCc3ccccc3)ncn2)c1,> 20 µM (inactive)
15,O=C(Nc1cccc(F)c1)N1CC[C@@]2(CCCN(C(=O)c3cc(C(F)(F)F)cc(C(F)(F)F)c3)C2)C1,> 20 µM (inactive)
16,COc1ccc(C(=O)N2CCC[C@@]3(CCN(Cc4ccccc4)C3)C2)cc1,> 20 µM (inactive)
17,COc1cccc(-c2cc(NCCc3c[nH]c4ccc(OC)cc34)ncn2)c1,> 20 µM (inactive)
18,c1nc(NCCN2CCOCC2)c2cc(-c3ccoc3)ccc2n1,> 20 µM (inactive)
19,COc1cccc(Cn2c(=O)c(-c3ccc(F)cc3)nc3cnc(N4CCNCC4)nc32)c1,> 20 µM (inactive)
20,COc1ncc2ncc(=O)n(CCc3ccccc3)c2n1,> 20 µM (inactive)

row,SMILES,Potency
1,CCNc1ncc2nc(-c3ccccc3)c(=O)n(C3CC3)c2n1,> 20 µM (inactive)
2,COCCn1c(=O)c(CCc2ccccc2)nc2cnc(N3CCOCC3)nc21,> 20 µM (inactive)
3,O=S(=O)(c1ccccc1)N1CCC2(CCCN(c3ccccc3)C2)CC1,> 20 µM (inactive)
4,CN1CCCC2(CCN(C(=O)c3cc(C(F)(F)F)cc(C(F)(F)F)c3)CC2)C1,> 20 µM (inactive)
5,CS(=O)(=O)Nc1cccc(-c2nc(NCCN3CCOCC3)c3ccccc3n2)c1,> 20 µM (inactive)
6,COCCn1c(=O)c(-c2ccccc2)nc2cnc(N3CCN(C)CC3)nc21,> 20 µM (inactive)
7,CN(C)c1ncc2nc(-c3ccccc3)c(=O)n(Cc3ccc(F)cc3)c2n1,> 20 µM (inactive)
8,c1ccc2c(Nc3ccncc3)nc(-c3ccoc3)nc2c1,> 20 µM (inactive)
9,COCC(=O)N1CCC[C@@]2(CCN(c3ccccn3)C2)C1,> 20 µM (inactive)
10,COc1ccc(-c2nc3cnc(N4CCNCC4)nc3n(CCc3ccccc3)c2=O)cc1,> 20 µM (inactive)
11,COc1ccc(-c2nc3cnc(Oc4ccccc4)nc3n(CCC#N)c2=O)cc1,16.7 µM (inactive)
12,COc1cccc(Cn2c(=O)c(-c3ccc(Cl)cc3)nc3cnc(N4CCNCC4)nc32)c1,> 20 µM (inactive)
13,CN(C)c1ncc2nc(-c3cccs3)c(=O)n(C)c2n1,> 4 µM (inactive)
14,COCCn1c(=O)c(-c2cn(C)c3ccccc23)nc2cnc(N3CCOCC3)nc21,> 20 µM (inactive)
15,COC(=O)N1CCC2(CC1)CCN(c1cccc(-c3ccccc3)c1)CC2,> 20 µM (inactive)
16,COc1ccc(-c2nc3cnc(OC)nc3n(-c3ccc(OC)cc3)c2=O)cc1,> 20 µM (inactive)
17,COc1ccc(NC(=O)N2CC3(CCN(C(=O)c4cccc(F)c4)CC3)C2)cc1,> 20 µM (inactive)
18,CNc1ncncc1-c1ccccc1CN(C)C,> 20 µM (inactive)
19,CN(C)c1ncnc2ccc(-c3cccc(C#N)c3)cc12,> 20 µM (inactive)
20,Cc1ccccc1-c1ccc2ncnc(N3CCNCC3)c2c1,> 20 µM (inactive)
